Common to all, as to assay: qHTS profiling for inhibitors of Plasmodium falciparum proliferation (AID 504749); also: nearly all actives have a fitted effect of over 60% in size
Conditions in all cases: P. falciparum in erythrocytes, SYBR Green DNA, 72 h; series mostly up to 28.7 µM

Experiment [1] deals with CP329. In a few lines:
(§1)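 SYBR Green fluorescence of parasite DNA, read after lysis and overnight dark incubation, measured growth over 72 h in erythrocyte culture at 0.3% parasitemia and 2.5% hematocrit. Data normalised to DMSO and 0.29 uM artemisinin, with plate-drift correction.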

The test system of experiment [2] is CP335. Put shortly: as §1
Experiment [3] has as its system DFO2036. Put shortly: as §1
Experiment [4] relates to DIV14. Put shortly:
as §1

The test system of experiment [5] is DIV17. In a few lines:
as §1

Experiment [6] concerns DIV30. Put shortly: as §1
Experiment [7] relates to Dd2. Put shortly: as §1
The subject of experiment [8] is ECU. In a few lines:
as §1

Experiment [9] concerns FAB9. In a few lines:
as §1

For experiment [10], the system named is GB4. Put shortly:
as §1

Experiment [11] relates to HB3. Put shortly:
as §1

In experiment [12] the test system is ICS. In a few lines:
as §1

Experiment [13] deals with JCK. Put shortly:
as §1

The subject of experiment [14] is N140. Put shortly: as §1
Experiment [15] concerns P93_24. Put shortly: as §1
The subject of experiment [16] is P94_40. In a few lines:
as §1

Experiment [17] concerns PAD. Put shortly:
as §1

Experiment [18] has as its system PC15. Put shortly:
as §1

Experiment [19] relates to PC26. In a few lines: as §1
The test system of experiment [20] is PC49. Put shortly:
as §1

Inconclusive results are not listed. Active and inactive are the calls of the source. Calls follow the shape of the dose curve; as a rule, active = well fitted inhibition curve with a large enough effect; inconclusive = small, poorly fitted or top-dose-only effect; inactive = flat fitted curve, though single readings scatter.
Potency is read from the fitted curve at half-maximal effect.

With `Cc1cc(C(=O)NNCc2ccccc2)no1`, the Potency entry in [1], in [2], in experiment [3], in experiment [4], in experiment [5] and in [6] was “inactive” each time. Further, the Potency entry in [7], in experiment [8], in [9], in experiment [10], in [11] and in [12] was “inactive” in each case. The Potency entry in experiment [13], in experiment [14], in experiment [15], in experiment [16], in experiment [17] and in [18] was “inactive” in each case. Moreover, the Potency entry in [19] and in [20] was “inactive” throughout.
`CCN(CC)Cc1cc(Nc2ccnc3cc(Cl)ccc23)ccc1O`: the Potency in [1] is 90.7 nM (active); in experiment [2], 40.5 nM (active); in [3], 56.2 nM (active); in [4], 80.9 nM (active); in experiment [5] it was 114 nM (active); in [6] it was 181 nM (active). For the same molecule, the Potency in experiment [7] is 56.2 nM (active); in experiment [8] it was 31.6 nM (active); in [9] it was 39.8 nM (active); in [10], 40.5 nM (active); in experiment [11], 35.5 nM (active); in [12] it was 39.8 nM (active). Further, the Potency in experiment [13] was 89.1 nM (active); in experiment [14] it was 70.8 nM (active); in experiment [15], 35.5 nM (active); in experiment [16] it was 8.9 nM (active); in experiment [17], 31.6 nM (active); in experiment [18] it was 178 nM (active). The figures for the Potency in experiment [19] and in [20] were 161 nM (active) and 100 nM (active), respectively.
As for `Cc1ccccc1`, the Potency result in experiment [1], in [2], in experiment [3], in experiment [4], in experiment [5] and in experiment [6] was “inactive” throughout. The Potency result in experiment [7], in experiment [8], in [9], in [10], in experiment [11] and in experiment [12] was “inactive” in each case. For the same molecule, the Potency result in experiment [13], in experiment [14], in [15], in [16], in [17] and in experiment [18] was “inactive” each time. Besides, the Potency entry in [19] and in experiment [20] was “inactive” in each case.
On to `CC1=C(/C=C/C(C)=C/C=C/C(C)=C/C=C/C=C(C)/C=C/C=C(C)/C=C/C2=C(C)CCCC2(C)C)C(C)(C)CCC1`, for which the Potency entry in experiment [1], in experiment [2], in experiment [3], in experiment [4], in [5] and in experiment [6] was “inactive” throughout. Further, the Potency result in experiment [7], in experiment [8], in experiment [9], in [10], in experiment [11] and in [12] was “inactive” in each case. The Potency entry in [13], in experiment [14], in experiment [15], in experiment [16], in [17] and in experiment [18] was “inactive” in each case. Further, the Potency result in experiment [19] and in experiment [20] was “inactive” in each case.
`COC(F)(F)C(Cl)Cl`: the Potency result in experiment [1], in [2], in experiment [3], in experiment [4], in experiment [5] and in experiment [6] was “inactive” each time. Further, the Potency result in experiment [7], in [8], in experiment [9], in [10], in [11] and in [12] was “inactive” in each case. In addition, the Potency result in experiment [13], in [14], in [15], in experiment [16], in experiment [17] and in experiment [18] was “inactive” in each case. Further, the Potency result in [19] and in experiment [20] was “inactive” each time.
Regarding `CCCCCCCCCCCC[n+]1ccc2ccccc2c1`, the Potency in experiment [1] is 601 nM (active); in experiment [2], 953 nM (active); in experiment [3], 562 nM (active); in [4], 757 nM (active); in [5], 953 nM (active); in experiment [6], 1350 nM (active). Further, the Potency is 562 nM (active) in [7]; 1260 nM (active) in experiment [8]; 1580 nM (active) in [9]; 338 nM (active) in [10]; 2510 nM (active) in experiment [11]; 447 nM (active) in [12]. In addition, the Potency in experiment [13] is 12600 nM (active); in [14] it was 708 nM (active); in experiment [15] it was 631 nM (active); in experiment [16], 891 nM (active); in experiment [17], 2000 nM (active); in experiment [18], 2240 nM (active). The Potency in experiment [19] was 953 nM (active).
As to `CC(O)CO` (stereo not drawn), the Potency entry in experiment [1], in [2], in [3], in experiment [4], in experiment [5] and in experiment [6] was “inactive” each time. Moreover, the Potency result in [7], in [8], in experiment [9], in experiment [10], in experiment [11] and in experiment [12] was “inactive” throughout. Further, the Potency result in [13], in experiment [14], in experiment [15], in [16], in experiment [17] and in [18] was “inactive” throughout. Moreover, the Potency entry in [19] and in [20] was “inactive” in each case.
With `COC(=O)[C@H]1[C@H]2C[C@@H]3c4[nH]c5ccccc5c4CCN3C[C@H]2C[C@@H](OC(=O)c2cc(OC)c(OC)c(OC)c2)[C@@H]1OC`, the Potency was 151 nM (active) in experiment [1]; 151 nM (active) in experiment [2]; 355 nM (active) in [3]; 190 nM (active) in experiment [4]; 239 nM (active) in experiment [5]; 135 nM (active) in experiment [6]. Moreover, the Potency in experiment [7] is 89.1 nM (active); in [8], 316 nM (active); in [9], 1260 nM (active); in [10], 135 nM (active); in experiment [11], 794 nM (active); in [12], 100 nM (active). The Potency was 891 nM (active) in experiment [13]; 199 nM (active) in experiment [14]; 126 nM (active) in experiment [15]; 316 nM (active) in experiment [16]; 251 nM (active) in experiment [17]; 447 nM (active) in experiment [18]. For the same molecule, the Potency in [19] is 269 nM (active); in experiment [20] it was 251 nM (active).
With `CCNC(=O)[C@@H]1CCCN1C(=O)[C@H](CCCN=C(N)N)NC(=O)[C@H](CC(C)C)NC(=O)[C@@H](Cc1c[nH]c2ccccc12)NC(=O)[C@H](Cc1ccc(O)cc1)NC(=O)[C@H](CO)NC(=O)[C@H](Cc1c[nH]c2ccccc12)NC(=O)[C@H](Cc1cnc[nH]1)NC(=O)[C@@H]1CCC(=O)N1`, the Potency in experiment [1] was 8490 nM (active); in experiment [2] it was 4780 nM (active); in [3], 5620 nM (active); in experiment [4], 953 nM (active); in experiment [5], 953 nM (active); in experiment [6], 1690 nM (active). Besides, the Potency in [7] was 3160 nM (active); in experiment [8] it was 1120 nM (active); in experiment [9] it was 8910 nM (active); in experiment [10] it was 2390 nM (active); in experiment [11], 11200 nM (active); in [12], 2240 nM (active). Moreover, the Potency in [13] is 14100 nM (active); in [14], 4470 nM (active); in experiment [15] it was 3160 nM (active); in experiment [16], 7940 nM (active); in experiment [17] it was 2240 nM (active); in [18] it was 3550 nM (active). Besides, the Potency in [19] is 3380 nM (active); in [20], 2820 nM (active).
Take `O=S(=O)(O)O`: the Potency entry in experiment [1], in experiment [2], in [3], in experiment [4], in experiment [5] and in experiment [6] was “inactive” in each case. The Potency result in [7], in experiment [8], in experiment [9], in experiment [10], in [11] and in experiment [12] was “inactive” each time. Also, the Potency result in experiment [13], in [14], in [15], in experiment [16], in [17] and in [18] was “inactive” each time. Also, the Potency entry in [19] is “inactive”.
For the molecule `O=C1C(=O)c2ncccc2-c2cccnc21`, the Potency in experiment [1] was 1200 nM (active); in experiment [2], 536 nM (active); in [3], 1000 nM (active); in experiment [4], 953 nM (active); in experiment [5], 953 nM (active); in [6] it was 1510 nM (active). In addition, the Potency was 1120 nM (active) in [7]; 2000 nM (active) in [8]; 7940 nM (active) in experiment [9]; 849 nM (active) in experiment [10]; 1000 nM (active) in experiment [11]; 631 nM (active) in [12]. Further, the Potency is 10000 nM (active) in experiment [13]; 1260 nM (active) in experiment [14]; 891 nM (active) in experiment [15]; 794 nM (active) in experiment [16]; 794 nM (active) in experiment [17]; 891 nM (active) in experiment [18]. The Potency was 1070 nM (active) in experiment [19] and 3550 nM (active) in experiment [20].

The values above are taken from PubChem BioAssay (NCATS).
